Compounds without any hit were thinned out: in the full panel of roughly 83,000, 20% have a hit.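 Step 1: grow cells in 96-well plates. Step 2: add test compound at a single concentration. Step 3: incubate 48 h. Step 4: record percent growth.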 Unmarked numbers belong to inactive results. Active and inactive are the calls of the source. How the source made its calls: active means growth percent below 10; inactive means the rest.
The compounds below were run on HL-60(TB) leukemia (assay: NCI-60 one-dose screen, 48 h (100 = growth as untreated, 0 = no growth, -100 = all killed)). Settings: 10 µM unless noted.

SMILES | growth
CC1CCN(CC(=O)Nn2c(COc3ccccc3)nc3ccccc3c2=O)CC1 | 80.3%
C#CCN(C)CCCOc1ccc(NC(=O)CCCCCCC(=O)NO)cc1Cl | 12.1%
CC1(C)CC[C@]2(C(=O)N3CCOCC3)CC[C@]3(C)C(=CC[C@@H]4[C@@]5(C)C/C(=C/c6ccco6)C(=O)C(C)(C)[C@@H]5CC[C@]43C)[C@@H]2C1 | 57.2%
O=c1[nH]c2ccccc2cc1CSc1ccccc1Nc1nccc(-c2ccc(Cl)cc2)n1 | 102%
O=c1c2ccccc2nc(COc2ccccc2)n1/N=C/C=C/c1ccccc1 | 107%
C=C(C)[C@@H]1CC[C@]2(COCCCNCCC#N)CC[C@]3(C)[C@H](CC[C@@H]4[C@@]5(C)CC[C@H](OCCCNCCC#N)C(C)(C)[C@@H]5CC[C@]43C)[C@@H]12 | 0.0603% (active)
COc1ccc(/C=N/NC2=NC3C(S2)N(C)C(=O)N3C)cc1 (stereo not given) | -28.8% (active)
Cn1cc(-c2cc(N)n3nc(-c4cn(C)c5ccc(Cl)cc45)cc3n2)c2cc(Cl)ccc21 | 31.5%
Cc1nc(-c2cc3ccccc3c(N3CCN(C)CC3)n2)cs1 | 97.2%
N#Cc1c(-c2ccc(Cl)cc2)nc(SCc2ccc(F)cc2)nc1N1CCNCC1 | -34.8% (active)
Cc1[nH]c(C(=O)Nc2ccc(C(=O)NCC3CCNCC3)cc2OC(C)C)c(Cl)c1Cl | 73.1%
COc1cc(-c2noc(C[C@@H](NC(=O)OCc3ccccc3)C(C)C)n2)cc(OC)c1OC | 100%
NC(N)=Nc1ccc(Oc2cccc(Nc3ccc(Cl)cc3)c2)cn1 | -69.4% (active)
CC(=O)c1cc(C(=O)c2ccc(Br)cc2)n2cc(C)cc(C)c12 | 83.3%
NS(=O)(=O)c1cccc(Nc2nc(SCC(=O)c3ccc([N+](=O)[O-])cc3)nc3ccccc23)c1 | 0.866% (active)
Oc1ccc(CSc2nnc(-c3ccc(Oc4ccccc4)cc3)o2)c2cccnc12 | 19.1%
C/C(=N/Nc1nc(N/N=C(/C)c2ccc([N+](=O)[O-])cc2)nc(N2CCOCC2)n1)c1ccc([N+](=O)[O-])cc1 | 92.6%
CCC(=O)Nc1ccc(-c2nc(-c3cccc(O)c3)c(-c3ccnc(Br)c3)[nH]2)cc1 | 35.6%

SMILES | growth
Cc1ccc(-c2nc(C(Cl)Cl)nc3cc(-c4ccccc4)nn23)cc1 | -12% (active)
CC(C)(C)c1cc(NC(=O)Nc2ccc(-c3cn4c5c(sc4n3)CCc3c[nH]cc3-5)cc2)no1 | 9.58% (active)
COc1ccc(/C=C2\SC(=Nc3cc(C)[nH]n3)NC2=O)cc1 | 87.1%
CCOC(=O)c1c(Nc2ccccc2)nn2c(-c3ccc(OC)cc3)ccnc12 | 77.3%
CC(=O)Oc1ccccc1C(=O)Nc1ccc(C(=O)/C=C/c2cccs2)cc1 | 103%
O=C(NCc1ncc[nH]1)c1ccc(-c2nc3ccc4[nH]ncc4c3c3c2CCCC3)cc1 | -24.7% (active)
COc1ccc2[nH]cc(-c3cc(N)n4nc(-c5c[nH]c6ccc(OC)cc56)cc4n3)c2c1 | -46.1% (active)
Nc1nc(-c2cccc([N+](=O)[O-])c2)c(N=Nc2ccc([N+](=O)[O-])cc2Cl)s1 | 6.8% (active)
CC(C)N=C(N/C(N)=N/c1nc2ccccc2s1)NC(C)C | 41.7%
CN1CCN(Cc2ccc(NC(=O)c3cncc(C#Cc4cnc5ccc(OCC(C)(C)O)nn45)c3)cc2C(F)(F)F)CC1 | 1.93% (active)
CC(=O)c1ccc(Nc2nc(SC(C)C)nc(-c3ccccc3)c2C#N)cc1 | 83.8%
Cc1cc(O)c(=O)cc2c1C[C@H]1CC(C)(C)/C=C/C[C@]3(C)Oc4cc(=O)c(O)cc(C)c4C[C@H]3C[C@H](O)[C@@]1(C)O2 | -31.8% (active)
N=C1CC(=O)NN1C(=O)CSc1nc2sc3c(c2c(=O)n1-c1ccc(Cl)cc1)CCCC3 | 108%
O=C(/C=C/c1ccc(F)cc1)Nc1cccc2cccnc12 | 93.7%
CN(C)C(=O)c1ccccc1-n1cnc2ccccc2c1=O | 99.1%
Cc1cccc2c3c(sc12)C(c1ccc(Cl)cc1)c1c(nc(CC(=O)Nc2ccccc2)[nH]c1=O)O3 (stereo not given) | 71.3%
O=C(NNc1nc2cc(F)c(F)cc2n2c(CN3CC4CNCC4C3)ccc12)c1cnccn1 (stereo not given) | -1.93% (active)
